Each structure is given as a SMILES string. Several values for one entry are separate records, joined by “and”; a condition that tells them apart may be missing. Equal values may be shown once. Activity calls are given as the source filed them.

For assay [1], the system named is Plasmodium falciparum Sir2 (PF13_0152, Sir2A). The experiment in a line: Plasmodium falciparum Sir2A binding compounds – biochemical, small-molecule microarray, 635 nm fluorescence, primary screen (AID 1098).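 Note: score merges spot fluorescence intensity with its signal-to-noise ratio.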 The following applies: fluorescence 635 nm, higher = more signal.
The nature of assay [2]: probe aDKK1 binding to arrayed compounds – biochemical, biotinylated probe, 635/667 nm fluorescence, primary screen (AID 1099).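 Note: score merges 667nm spot fluorescence with signal to noise across triplicate slides.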 The following applies: small-molecule microarray, higher = more signal.
A short description of assay [3]: probe aCHRDL2 binding to arrayed compounds – biochemical, biotinylated probe, 635/667 nm fluorescence, primary screen (AID 1100). The following applies: small-molecule microarray, higher = more signal.
A short description of assay [4]: change in splice reporter luminescence, either direction, cell-based, HEK293, spliceosome inhibition project, primary screen (AID 1101).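 Note: HEK293 cells carrying a splicing-competent luciferase reporter gene; test concentration not given here.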 The following applies: HEK293 splicing luciferase reporter, 24 h, higher = more signal, called active from +8 up or from −8 down.
In assay [5] the target is Fibroblast growth factor 10 (Homo sapiens) (UniProt O15520). The experiment in a line: compounds binding fibroblast growth factor 10 – biochemical, small-molecule microarray, 635 nm fluorescence, primary screen (AID 1102). The following applies: FGF10 binding, fluorescence 635 nm, higher = more signal.
Chain of Fibroblast growth factor 10 (Homo sapiens) (O15520 whole entry, looked up): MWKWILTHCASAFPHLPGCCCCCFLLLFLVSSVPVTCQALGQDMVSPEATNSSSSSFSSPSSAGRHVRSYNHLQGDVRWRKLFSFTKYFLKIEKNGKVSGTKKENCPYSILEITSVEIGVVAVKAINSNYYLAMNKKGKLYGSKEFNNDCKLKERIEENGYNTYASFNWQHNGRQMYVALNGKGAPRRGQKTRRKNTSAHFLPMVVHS
Assay [6] relates to glycogen synthase kinase-3 (GSK3A per assay name; protocol says GSK3B). The experiment in a line: compounds binding glycogen synthase kinase-3 – biochemical, small-molecule microarray, 635 nm fluorescence, GSK3A, primary screen (AID 1103). Note: the record names both GSK3A and GSK3B. The following applies: fluorescence 635 nm, higher = more signal.
Assay [7] has as its target Epidermal growth factor receptor (Homo sapiens) (UniProt P00533). The experiment in a line: compounds binding epidermal growth factor receptor – biochemical, small-molecule microarray, 635 nm fluorescence, primary screen (AID 1104).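 Note: score merges 667 nm emission intensity with spot signal to noise over triplicate slides.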 The following applies: EGFR binding, higher = more signal.
The target of assay [8] is Follistatin-related protein 3 (Homo sapiens) (UniProt O95633). The experiment in a line: compounds binding follistatin-related protein 3 – biochemical, small-molecule microarray, 635 nm fluorescence, primary screen (AID 1105).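 Note: score merges emission near 667 nm and signal to noise per printed spot across three slides.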 The following applies: FSTL3 binding, higher = more signal.
Chain of Follistatin-related protein 3 (Homo sapiens) (O95633 whole entry, looked up): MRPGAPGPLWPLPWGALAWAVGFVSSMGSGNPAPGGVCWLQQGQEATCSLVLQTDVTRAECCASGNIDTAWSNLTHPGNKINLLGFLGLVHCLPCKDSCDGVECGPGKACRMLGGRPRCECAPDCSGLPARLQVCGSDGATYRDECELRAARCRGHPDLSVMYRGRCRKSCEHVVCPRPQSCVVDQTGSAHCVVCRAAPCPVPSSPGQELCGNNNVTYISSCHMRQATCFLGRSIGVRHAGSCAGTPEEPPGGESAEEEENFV
The target in assay [9] is Dickkopf-related protein 1 (Homo sapiens) (UniProt O94907). The assay can be described thus: small molecules binding DKK1 protein – biochemical, small-molecule microarray, 635 nm fluorescence scan, primary screen (AID 1106).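 Note: score merges emission near 667 nm with signal to noise over three replicate slides.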 The following applies: higher = more signal.
Chain of Dickkopf-related protein 1 (Homo sapiens) (O94907 whole entry, looked up): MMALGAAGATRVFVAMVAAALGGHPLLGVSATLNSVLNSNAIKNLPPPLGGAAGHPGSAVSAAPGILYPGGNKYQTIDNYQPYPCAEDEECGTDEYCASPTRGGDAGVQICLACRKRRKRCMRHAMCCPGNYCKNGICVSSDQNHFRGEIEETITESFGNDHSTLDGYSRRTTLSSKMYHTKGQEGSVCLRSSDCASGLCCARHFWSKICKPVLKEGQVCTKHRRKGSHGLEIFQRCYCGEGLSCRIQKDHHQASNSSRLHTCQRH
In assay [10] the test system is Inhibin beta A chain (activin A). The assay can be described thus: small molecules binding activin A – biochemical, small-molecule microarray, 635 nm fluorescence scan, primary screen (AID 1107).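 Note: mouse activin A protein probed at 4.33 µg/mL on printed slides; score merges bound-protein fluorescence near 667 nm with spot signal-to-noise.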 The following applies: INHBA, higher = more signal.
The test system of assay [11] is Human papillomavirus type 1a protein E7 (residues 44-93). The assay can be described thus: small molecules binding HPV E7 44-93 – biochemical, small-molecule microarray, residues 44-93, 635 nm fluorescence, primary screen (AID 1108).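 Note: E7 fragment applied at 1 µg/mL in TBST for 1 h at 4 C; score combines spot fluorescence with its signal to noise ratio.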 The following applies: fluorescence 635 nm, higher = more signal.
A short description of assay [12]: hepatitis C replication reporter changes, two-sided – Huh7 cells, luciferase reporter, HCV replication inhibitor project, primary screen (AID 1109).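 Note: huh7 hepatoma cells harbouring a luciferase neomycin HCV replicon reporter; luciferase luminescence as measure of HCV replicon replication; test concentration not given here.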 The following applies: Huh7 HCV replicon luciferase reporter, 48 h; higher = more signal.
The target in assay [13] is Left-right determination factor 2 (Homo sapiens) (UniProt O00292). The experiment in a line: small molecules binding LEFTY2 protein – biochemical, small-molecule microarray, 635 nm fluorescence scan, primary screen (AID 1110). The following applies: higher = more signal.
Chain of Left-right determination factor 2 (Homo sapiens) (O00292 whole entry, looked up): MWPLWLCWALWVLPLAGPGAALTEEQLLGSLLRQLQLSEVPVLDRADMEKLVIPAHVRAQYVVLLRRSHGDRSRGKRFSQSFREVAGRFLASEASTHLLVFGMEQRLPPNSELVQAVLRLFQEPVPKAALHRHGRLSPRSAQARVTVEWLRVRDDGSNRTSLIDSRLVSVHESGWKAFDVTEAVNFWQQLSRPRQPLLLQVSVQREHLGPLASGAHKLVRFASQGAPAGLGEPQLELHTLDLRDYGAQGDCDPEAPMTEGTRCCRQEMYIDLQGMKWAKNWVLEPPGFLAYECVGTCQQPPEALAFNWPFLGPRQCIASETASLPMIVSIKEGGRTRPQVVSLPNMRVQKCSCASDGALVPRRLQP
Assay [14] has as its target Calmodulin-1 (Homo sapiens) (UniProt P0DP23). The experiment in a line: small molecules binding calmodulin-1 with EGTA – biochemical, small-molecule microarray, Cy5-labelled CALM1, profiling panel (AID 1111).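 Note: labelled calmodulin applied in Tris saline Tween buffer holding calcium plus EGTA and DTT.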 The following applies: Cy5-CALM1 binding fluorescence, higher = more signal.
Assay [15] has the same target. The experiment in a line: small molecules binding Ca-loaded calmodulin-1 – biochemical, small-molecule microarray, Cy5-labelled CALM1, plus calcium, artefact control for SMM control-protein annotation, profiling panel (AID 1112).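 Note: score merges spot fluorescence with signal to noise from triplicate slides.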 The following applies: Cy5-CALM1 binding fluorescence, higher = more signal.
Assay [16] is described as follows: probe aWnt5a binding to arrayed compounds – biochemical, biotinylated probe, 635/667 nm fluorescence, primary screen (AID 1113).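 Note: score merges 667 nm fluorescence intensity with signal-to-noise per printed feature.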 The following applies: small-molecule microarray, higher = more signal.
Assay [17] can be described thus: probe aShh binding to arrayed compounds – biochemical, biotinylated probe, 635/667 nm fluorescence, primary screen (AID 1114).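 Note: probe is biotin-labelled aShh protein from a stem cell growth factor screen; measures binding of labelled protein to compounds printed on the slide; score merges feature fluorescence at 667 nm with signal-to-noise.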 The following applies: small-molecule microarray, higher = more signal.
Assay [18] in a line: probe aNog binding to arrayed compounds – biochemical, biotinylated probe, 635/667 nm fluorescence, primary screen (AID 1115).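 Note: probe is biotinylated aNog protein used at 0.15 µg/mL for 1 h at 4 C; z-score combines 667 nm fluorescence of each spot with its signal to noise.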 The following applies: small-molecule microarray, higher = more signal.
Assay [19] has as its target Torsin-1A-interacting protein 1 (Homo sapiens) (UniProt Q5JTV8). The assay can be described thus: compound microarray binding of lysate hLAP1 – cell lysate, small-molecule microarray, COS7 lysate, 635/667 nm fluorescence, primary screen (AID 1116). The following applies: 635 nm fluorescence, higher = more signal.
Assay [20] addresses Alpha-bungarotoxin (Bungarus multicinctus) (UniProt P60615). The experiment in a line: compounds binding labelled alpha-BTX control protein – biochemical, small-molecule microarray, Alexa647 label, 635/667 nm fluorescence, artefact control for SMM control protein annotation, profiling panel (AID 1117). The following applies: alpha-BTX-A647 binding fluorescence, higher = more signal.

Chain of Epidermal growth factor receptor (Homo sapiens) (P00533 whole entry, looked up): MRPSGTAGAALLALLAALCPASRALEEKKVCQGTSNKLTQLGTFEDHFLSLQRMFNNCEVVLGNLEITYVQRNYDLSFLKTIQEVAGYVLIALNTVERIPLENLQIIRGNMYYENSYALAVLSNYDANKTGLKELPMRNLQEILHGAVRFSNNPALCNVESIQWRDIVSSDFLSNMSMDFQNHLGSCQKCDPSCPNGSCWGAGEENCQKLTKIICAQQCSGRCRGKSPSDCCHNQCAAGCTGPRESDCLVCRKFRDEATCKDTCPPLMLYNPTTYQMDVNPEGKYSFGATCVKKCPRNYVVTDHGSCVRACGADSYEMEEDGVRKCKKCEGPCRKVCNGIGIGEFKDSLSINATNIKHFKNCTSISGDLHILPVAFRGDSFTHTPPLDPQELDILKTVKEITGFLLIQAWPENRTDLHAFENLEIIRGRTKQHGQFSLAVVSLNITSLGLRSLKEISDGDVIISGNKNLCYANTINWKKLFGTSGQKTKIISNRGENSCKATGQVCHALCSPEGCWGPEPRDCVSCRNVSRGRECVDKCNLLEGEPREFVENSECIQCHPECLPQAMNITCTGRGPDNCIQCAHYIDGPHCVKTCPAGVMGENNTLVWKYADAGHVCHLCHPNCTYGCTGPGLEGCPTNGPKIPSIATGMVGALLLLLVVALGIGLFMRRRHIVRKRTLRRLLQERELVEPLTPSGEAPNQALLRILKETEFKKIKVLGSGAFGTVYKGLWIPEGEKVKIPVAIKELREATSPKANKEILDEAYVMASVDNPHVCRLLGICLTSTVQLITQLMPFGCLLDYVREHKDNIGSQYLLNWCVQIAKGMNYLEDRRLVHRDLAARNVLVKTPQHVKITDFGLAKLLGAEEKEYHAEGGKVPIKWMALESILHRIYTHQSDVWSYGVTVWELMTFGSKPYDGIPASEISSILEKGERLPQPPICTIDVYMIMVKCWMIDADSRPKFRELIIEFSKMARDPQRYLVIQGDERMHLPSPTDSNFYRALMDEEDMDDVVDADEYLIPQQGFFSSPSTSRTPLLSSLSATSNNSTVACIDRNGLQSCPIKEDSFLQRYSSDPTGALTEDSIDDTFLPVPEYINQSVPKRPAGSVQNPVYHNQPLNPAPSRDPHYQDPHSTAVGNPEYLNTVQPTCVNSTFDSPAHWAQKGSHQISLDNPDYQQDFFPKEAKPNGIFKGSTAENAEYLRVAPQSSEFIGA
Chain of Torsin-1A-interacting protein 1 (Homo sapiens) (Q5JTV8 whole entry, looked up): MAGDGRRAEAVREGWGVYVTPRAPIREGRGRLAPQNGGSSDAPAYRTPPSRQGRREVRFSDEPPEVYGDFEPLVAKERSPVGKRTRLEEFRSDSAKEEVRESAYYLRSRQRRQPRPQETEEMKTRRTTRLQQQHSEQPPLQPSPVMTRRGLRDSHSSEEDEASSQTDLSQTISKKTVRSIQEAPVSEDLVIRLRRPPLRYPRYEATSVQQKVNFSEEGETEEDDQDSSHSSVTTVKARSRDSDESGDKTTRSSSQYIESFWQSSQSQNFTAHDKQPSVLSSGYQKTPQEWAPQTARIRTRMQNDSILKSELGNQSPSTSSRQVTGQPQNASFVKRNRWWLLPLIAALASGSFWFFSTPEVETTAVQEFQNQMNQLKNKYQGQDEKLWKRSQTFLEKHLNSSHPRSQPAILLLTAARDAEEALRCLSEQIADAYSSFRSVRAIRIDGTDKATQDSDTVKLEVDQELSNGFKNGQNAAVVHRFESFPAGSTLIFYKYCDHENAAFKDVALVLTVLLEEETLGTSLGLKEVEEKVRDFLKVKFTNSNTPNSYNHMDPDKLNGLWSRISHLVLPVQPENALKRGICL
Chain of Alpha-bungarotoxin (Bungarus multicinctus) (P60615 whole entry, looked up): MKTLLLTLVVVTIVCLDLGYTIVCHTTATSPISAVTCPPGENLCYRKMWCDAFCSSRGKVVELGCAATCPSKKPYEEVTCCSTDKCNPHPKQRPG

Regarding `C=C[C@@H](OC)[C@H](O)c1ccc(O)c(F)c1`, the composite z-score was 0.767 and -0.815 in assay [1]; -0.324 and -0.472 in [2]; 0.576 and 0.268 in assay [3]; -1.19 and -1.46 in assay [5]; -1.5 and -1.29 in assay [6]; -1.59 and -0.277 in assay [7]. In addition, the composite z-score in [8] is -2.7 and -1.75; in assay [9], -1.37 and -0.856; in assay [10], -2.04 and -0.759; in [11], -0.829 and -1.4; in assay [13], -1.68 and -1.07; in [14], -0.692 and -1.45. In addition, the composite z-score in assay [15] was -0.898 and -1.11; in assay [16], -0.328 and -0.268; in [17], -0.0553 and -0.0709; in [18] it was -0.564 and -0.908; in [19] it was -0.104 and -0.362; in assay [20], -1.14 and -0.617. The z-score was -0.668 (inactive) and -2.09 (inactive) in assay [4]; 0.0695 and 0.896 in assay [12].
Take `C=C[C@H](OC)[C@@H](O)c1ccc(O)c(F)c1`: the composite z-score in [1] was 1.2 and -1.38; in assay [2] it was -0.48 and -0.349; in assay [3] it was 0.7 and 0.65; in assay [5], -1.35 and -1.61; in assay [6], -2.09 and -1.69; in assay [7], -2.36 and -1.75. In addition, the composite z-score in assay [8] is -1.89 and -1.94; in [9], -2 and -1.4; in assay [10], -1.87 and -1.2; in assay [11], -1.18 and -1.38; in [13], -2.27 and -2.63; in [14], -1.27 and -0.866. Further, the composite z-score in assay [15] is -0.625 and -0.713; in [16], -0.244 and -0.356; in [17], -0.262 and -0.282; in assay [18] it was -0.173 and -0.8; in [19], -0.753 and -1.81; in assay [20] it was -1.36 and -0.191. Besides, the z-score in assay [4] is -0.257 (inactive) and 0.0293 (inactive); in assay [12], 0.156 and -0.114.
Take `C=CCN(C(=O)C(c1cccs1)N(C(=O)/C=C\C(=O)O)C(C)(C)CO)C(C)(C)C` (stereo not given): the composite z-score was -0.387 and -0.159 in [1]; -0.136 and -0.239 in assay [2]; 0.784 and 0.498 in assay [3]; -1.22 and -1.16 in assay [5]; -0.489 and -0.532 in assay [6]; -0.928 and -0.661 in [7]. Besides, the composite z-score in assay [8] is -1.54 and -1.07; in assay [9], -1.53 and -1.58; in assay [10], -0.792 and -0.643; in assay [11], -0.453 and -0.0211; in assay [13], -2.3 and -1.73; in [14] it was -0.243 and -0.782. The composite z-score in assay [15] is -0.403 and 0.164; in [16], -0.124 and -0.197; in assay [17], -0.0553 and -0.0769; in assay [18] it was 0.945 and 0.25; in assay [19] it was 0.78 and -0.351; in assay [20] it was 0.489 and 0.895. Further, the z-score in assay [4] is -1.67 (inactive) and -1.52 (inactive); in assay [12] it was -0.0094 and 0.0766.
As for `C[N+](C)(C)CCCCCCNC(=O)[C@@H]1C[C@@H]2C(=O)N[C@@H](CCCC[N+](C)(C)C)C(=O)N2[C@@H]1c1ccc(O)cc1`, the composite z-score in assay [1] is 0.892 and 0.579; in assay [2] it was -0.126 and -0.175; in assay [3], 0.229 and 0.305; in assay [5] it was 0.606 and 0.803; in [6], -0.115 and 0.255; in assay [7], 0.0444 and -0.539. For the same molecule, the composite z-score in [8] was 0.8 and 0.827; in [9], 1.11 and 0.869; in assay [10], 0.908 and 0.391; in [11], -0.259 and 0.575; in [13], 0.515 and 0.0005; in [14] it was -0.529 and -0.759. Further, the composite z-score in assay [15] is 0.458 and -0.85; in assay [16], -0.144 and -0.13; in assay [17], -0.304 and -0.221; in assay [18] it was -0.0281 and -0.295; in assay [19], 2.61 and 0.23; in [20] it was -0.137 and 0.0818. Besides, the z-score in [4] is -0.0316 (inactive) and 0.431 (inactive); in assay [12], -0.0888 and 0.51.
Consider `CC(C)=NOC[C@@H](O)COCc1ccco1`, for which the composite z-score in [1] was 1.21; in assay [2], -0.254; in [3], -0.0658; in assay [5], -0.341; in [6], -1.15; in assay [7], -0.298. Also, the composite z-score was -0.628 in [8]; 0.421 in [9]; 0.912 in [10]; -1.92 in assay [11]; -0.168 in assay [13]; -0.614 in [14]. The composite z-score in assay [15] is -0.142; in assay [16] it was -0.172; in [17], -0.138; in assay [18] it was -0.342; in assay [19] it was -0.2; in [20], -1.1. Besides, the z-score is 0.638 (inactive) in assay [4] and 0.797 in assay [12].
